# About 8,800 targets were measured; listed, in parts, are those with a hit and a random draw of the rest. About 0.5% of all pairs of compound and target were hits. Values without a mark were called inactive.
# How the values were obtained:
# Assay in all cases: log2 fold change, soluble protein after heating vs DMSO (PISA); higher = thermal stabilisation; K562 lysate, 10 uM; active = over 0.2 and 3.5 SD of the protein, either way, in both replicates (recomputed)
# vemurafenib = compound: CCCS(=O)(=O)Nc1ccc(F)c(C(=O)c2c[nH]c3ncc(-c4ccc(Cl)cc4)cc23)c1F [vemurafenib]
# Summary of the method: (§1)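 A 30 min treatment with 10 μM compound was applied to crude K562 extract at 1 mg/mL protein in PBS pH 7.4 with 1 mM MgCl2. Heating for 3 min spanned 48°C-58°C, after which aliquots were pooled, adjusted to 0.5% NP-40 at 4°C and spun at 21,000xg for 90 min. TMTpro 16plex LC-MS/MS of the supernatant, with channel sums equalised, gave values recorded as log-two fold change in thermal stability against solvent controls, from duplicates.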
# [1] = compound: CCCS(=O)(=O)Nc1ccc(F)c(C(=O)c2c[nH]c3ncc(Cl)cc23)c1F
# Summary of the method: as §1
# barasertib = compound: CCN(CCCOc1ccc2c(Nc3cc(CC(=O)Nc4cccc(F)c4)[nH]n3)ncnc2c1)CCOP(=O)(O)O [barasertib]
# Summary of the method: as §1
# [2] = compound: CC[C@@H]1C(=O)N(C)c2cnc(Nc3ccc(C(=O)NC4CCN(C)CC4)cc3OC)nc2N1C1CCCC1
# Summary of the method: as §1
# volasertib = compound: CC[C@@H]1C(=O)N(C)c2cnc(Nc3ccc(C(=O)N[C@H]4CC[C@H](N5CCN(CC6CC6)CC5)CC4)cc3OC)nc2N1C(C)C [volasertib]
# Summary of the method: as §1
# [3] = compound: CCn1c(C(=O)N(C2CC2)C2CC2)cc2c3c(ncn3C)c(Nc3cc(C)n(C)n3)nc21
# Summary of the method: as §1
# [4] = compound: CCn1cc(-c2ccnc3[nH]c(-c4cccc(CN(C)C)c4)cc23)c(-c2ccc(NC(=O)N(C)C)cc2)n1
# Summary of the method: as §1
# [5] = compound: CN1CCC(CNc2ccc3ncc(-c4cccc(OC(F)(F)F)c4)n3n2)CC1
# Summary of the method: as §1
# saracatinib = compound: CN1CCN(CCOc2cc(OC3CCOCC3)c3c(Nc4c(Cl)ccc5c4OCO5)ncnc3c2)CC1 [saracatinib]
# Summary of the method: as §1
# sotrastaurin = compound: CN1CCN(c2nc(C3=C(c4c[nH]c5ccccc45)C(=O)NC3=O)c3ccccc3n2)CC1 [sotrastaurin]
# Summary of the method: as §1
# alvocidib = compound: CN1CC[C@H](c2c(O)cc(O)c3c(=O)cc(-c4ccccc4Cl)oc23)[C@H](O)C1 [alvocidib]
# Summary of the method: as §1
# Tubastatin A = compound: CN1CCc2c(c3ccccc3n2Cc2ccc(C(=O)NO)cc2)C1 [Tubastatin A]
# Summary of the method: as §1
# [6] = compound: CNC(=O)C1=CC=CC=C1NC2=NC(=NC=C2Cl)NC3=C(C=C(C=C3)N4CCOCC4)OC
# Summary of the method: as §1
# defactinib = compound: CNC(=O)c1ccc(Nc2ncc(C(F)(F)F)c(NCc3nccnc3N(C)S(C)(=O)=O)n2)cc1 [defactinib]
# Summary of the method: as §1
# [7] = compound: CNc1nc(-c2ccc3c(N)n[nH]c3c2)cc(N2C[C@@H](C(=O)NC3CCCCC3)CC[C@H]2C)n1
# Summary of the method: as §1
# encorafenib = compound: COC(=O)N[C@@H](C)CNc1nccc(-c2cn(C(C)C)nc2-c2cc(Cl)cc(NS(C)(=O)=O)c2F)n1 [encorafenib]
# Summary of the method: as §1
# [8] = compound: COC(=O)[C@H](CCSC)NC(=O)C1=C(C=C(C=C1)NC[C@H](CS)N)C2=CC=CC=C2
# Summary of the method: as §1
# alisertib = compound: COc1cc(Nc2ncc3c(n2)-c2ccc(Cl)cc2C(c2c(F)cccc2OC)=NC3)ccc1C(=O)O [alisertib]
# Summary of the method: as §1
# [9] = compound: COc1cc2nc(-c3cc(F)ccc3O)nc(N[C@@H]3CNC[C@H]3C(C)(C)O)c2cc1OC
# Summary of the method: as §1
# gefitinib = compound: COc1cc2ncnc(Nc3ccc(F)c(Cl)c3)c2cc1OCCCN1CCOCC1 [gefitinib]
# Summary of the method: as §1
# Chain of UniProt Q86WJ1 (Q86WJ1 whole entry, looked up): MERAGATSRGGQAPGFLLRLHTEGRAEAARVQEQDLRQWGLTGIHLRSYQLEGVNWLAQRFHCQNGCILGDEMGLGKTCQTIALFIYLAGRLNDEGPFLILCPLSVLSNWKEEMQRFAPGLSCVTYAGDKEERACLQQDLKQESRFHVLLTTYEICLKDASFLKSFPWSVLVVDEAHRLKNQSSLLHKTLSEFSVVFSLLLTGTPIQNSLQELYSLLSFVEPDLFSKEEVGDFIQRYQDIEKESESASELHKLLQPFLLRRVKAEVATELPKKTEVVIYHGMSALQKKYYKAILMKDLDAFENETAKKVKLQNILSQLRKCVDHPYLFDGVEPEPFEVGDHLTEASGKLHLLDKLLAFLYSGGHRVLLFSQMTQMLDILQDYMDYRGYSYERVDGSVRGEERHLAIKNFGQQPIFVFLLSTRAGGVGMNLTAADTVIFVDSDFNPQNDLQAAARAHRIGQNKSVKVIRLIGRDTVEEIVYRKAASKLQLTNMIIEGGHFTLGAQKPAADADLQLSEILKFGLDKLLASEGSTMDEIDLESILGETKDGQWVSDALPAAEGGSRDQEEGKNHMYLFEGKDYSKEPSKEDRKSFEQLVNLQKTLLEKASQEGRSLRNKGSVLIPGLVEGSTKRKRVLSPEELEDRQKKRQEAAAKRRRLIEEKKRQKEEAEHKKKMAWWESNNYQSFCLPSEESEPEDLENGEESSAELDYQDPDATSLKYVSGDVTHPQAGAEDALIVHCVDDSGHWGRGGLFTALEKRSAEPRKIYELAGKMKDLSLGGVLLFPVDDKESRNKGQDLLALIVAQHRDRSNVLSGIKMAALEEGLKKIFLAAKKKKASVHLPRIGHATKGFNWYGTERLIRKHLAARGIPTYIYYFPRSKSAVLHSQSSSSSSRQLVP
# Chain of UniProt Q9NW68 (Q9NW68 whole entry, looked up): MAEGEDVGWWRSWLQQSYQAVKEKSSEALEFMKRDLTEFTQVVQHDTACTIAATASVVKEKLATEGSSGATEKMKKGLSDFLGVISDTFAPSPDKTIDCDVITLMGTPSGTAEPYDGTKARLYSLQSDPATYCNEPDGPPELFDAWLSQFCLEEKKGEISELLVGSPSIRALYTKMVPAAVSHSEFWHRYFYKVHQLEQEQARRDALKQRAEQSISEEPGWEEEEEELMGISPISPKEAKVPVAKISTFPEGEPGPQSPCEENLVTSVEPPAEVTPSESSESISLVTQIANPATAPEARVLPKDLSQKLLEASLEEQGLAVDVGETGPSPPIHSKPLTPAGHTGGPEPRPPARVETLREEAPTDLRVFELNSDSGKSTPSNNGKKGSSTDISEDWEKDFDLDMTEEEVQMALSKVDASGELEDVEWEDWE
# Chain of UniProt P18859 (P18859 whole entry, looked up): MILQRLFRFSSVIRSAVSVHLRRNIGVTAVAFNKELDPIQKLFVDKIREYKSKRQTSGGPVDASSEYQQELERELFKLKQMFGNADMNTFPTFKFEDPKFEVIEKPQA
# Chain of UniProt Q96B23 (Q96B23 whole entry, looked up): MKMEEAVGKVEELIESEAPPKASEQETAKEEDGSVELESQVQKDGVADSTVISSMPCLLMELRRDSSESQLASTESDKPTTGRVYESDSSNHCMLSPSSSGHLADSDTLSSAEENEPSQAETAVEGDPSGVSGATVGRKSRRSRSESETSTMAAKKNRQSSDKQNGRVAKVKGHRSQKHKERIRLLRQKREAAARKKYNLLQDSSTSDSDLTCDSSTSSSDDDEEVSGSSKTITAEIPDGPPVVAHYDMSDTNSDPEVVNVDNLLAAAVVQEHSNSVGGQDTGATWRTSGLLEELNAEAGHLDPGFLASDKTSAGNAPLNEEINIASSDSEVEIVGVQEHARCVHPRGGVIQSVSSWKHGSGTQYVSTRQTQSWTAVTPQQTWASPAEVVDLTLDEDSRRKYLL
# Chain of UniProt O00311 (O00311 whole entry, looked up): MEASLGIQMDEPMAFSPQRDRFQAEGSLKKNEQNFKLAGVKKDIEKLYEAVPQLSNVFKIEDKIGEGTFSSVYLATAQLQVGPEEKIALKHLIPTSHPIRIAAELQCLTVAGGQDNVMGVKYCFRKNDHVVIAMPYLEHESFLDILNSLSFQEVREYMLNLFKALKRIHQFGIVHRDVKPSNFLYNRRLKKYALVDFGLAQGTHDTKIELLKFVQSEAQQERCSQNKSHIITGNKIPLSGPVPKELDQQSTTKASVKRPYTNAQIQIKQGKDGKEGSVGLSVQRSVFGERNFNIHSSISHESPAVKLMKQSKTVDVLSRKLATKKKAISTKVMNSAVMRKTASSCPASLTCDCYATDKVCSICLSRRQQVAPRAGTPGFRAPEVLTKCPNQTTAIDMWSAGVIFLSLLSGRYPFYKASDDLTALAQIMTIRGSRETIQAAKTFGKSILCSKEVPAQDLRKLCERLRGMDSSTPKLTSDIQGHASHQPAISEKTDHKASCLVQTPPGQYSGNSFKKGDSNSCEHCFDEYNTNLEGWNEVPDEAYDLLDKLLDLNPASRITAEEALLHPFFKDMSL
# Chain of UniProt Q6P4E1 (Q6P4E1 whole entry, looked up): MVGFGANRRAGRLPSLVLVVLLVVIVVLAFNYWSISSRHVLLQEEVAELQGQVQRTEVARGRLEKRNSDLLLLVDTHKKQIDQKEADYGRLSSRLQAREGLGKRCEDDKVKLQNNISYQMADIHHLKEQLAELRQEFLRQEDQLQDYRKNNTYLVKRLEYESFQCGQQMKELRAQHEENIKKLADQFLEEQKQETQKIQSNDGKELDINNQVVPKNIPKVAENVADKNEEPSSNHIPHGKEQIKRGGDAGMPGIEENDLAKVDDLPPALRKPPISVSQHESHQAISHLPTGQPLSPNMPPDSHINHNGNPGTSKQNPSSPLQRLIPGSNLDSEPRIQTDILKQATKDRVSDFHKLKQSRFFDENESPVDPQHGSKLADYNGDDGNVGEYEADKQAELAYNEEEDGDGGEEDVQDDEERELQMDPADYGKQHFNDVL
# Chain of UniProt P14635 (P14635 whole entry, looked up): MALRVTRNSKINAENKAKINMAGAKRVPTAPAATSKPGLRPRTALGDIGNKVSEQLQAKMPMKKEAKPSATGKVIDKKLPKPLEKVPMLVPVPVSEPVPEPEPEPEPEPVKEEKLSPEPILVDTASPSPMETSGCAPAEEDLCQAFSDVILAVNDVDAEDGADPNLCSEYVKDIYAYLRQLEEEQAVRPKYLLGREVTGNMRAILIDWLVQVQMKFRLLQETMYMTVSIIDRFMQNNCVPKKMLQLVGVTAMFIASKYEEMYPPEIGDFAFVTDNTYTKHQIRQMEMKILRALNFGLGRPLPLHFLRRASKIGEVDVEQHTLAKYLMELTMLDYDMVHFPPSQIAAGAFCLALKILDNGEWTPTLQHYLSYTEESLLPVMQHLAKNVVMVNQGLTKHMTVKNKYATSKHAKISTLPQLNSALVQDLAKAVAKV
Target,log2 fold change (vemurafenib),log2 fold change [1],log2 fold change (barasertib),log2 fold change [2],log2 fold change (volasertib),log2 fold change [3],log2 fold change [4],log2 fold change [5],log2 fold change (saracatinib),log2 fold change (sotrastaurin),log2 fold change (alvocidib),log2 fold change (Tubastatin A),log2 fold change [6],log2 fold change (defactinib),log2 fold change [7],log2 fold change (encorafenib),log2 fold change [8],log2 fold change (alisertib),log2 fold change [9],log2 fold change (gefitinib)
CCNB1 (UniProt P14635),0.032,-0.021,0.019,0.03,-0.043,-0.031,-0.023,-0.012,0.002,-0.038,-0.015,0.021,-0.003,-0.117,0.028,0.029,-0.023,0,0.407 (active),-0.024
CHCHD1 (UniProt Q96BP2),0.157,-0.025,-0.002,0.028,-0.001,-0.075,1.08 (active),-0.338,0.032,0.16,0.494,0.046,0.028,-0.033,0.087,-0.018,-0.042,0.003,0.023,0.228
CDC7 (UniProt O00311),0.065,0.073,-0.005,0.039,-0.097,-0.003,-0.01,-0.073,0.004,0.036,-0.081,-0.112,0.077,0.007,0.042,0.011,0.078,-0.059,-0.04,-0.036
CHD1L (UniProt Q86WJ1),0.033,0.011,0.062,-0.029,-0.09,0.024,-0.053,-0.054,0,-0.001,0.012,-0.16,-0.003,-0.001,-0.025,0.013,0.114,0.018,-0.002,0.006
ATP5PF isoform 2 (UniProt P18859),0.083,-0.023,0.064,0.076,0.133,0.076,0.663 (active),-0.205,-0.024,-0.067,0.203,0.146,0.042,0.071,-0.022,0.014,-0.061,-0.005,0.01,-0.173
CASC4 (UniProt Q6P4E1),0,0.02,-0.02,0.009,0.017,0.022,-0.05,-0.008,-0.003,-0.004,-0.03,0.054,0.011,-0.064,-0.044,0.128,-0.012,0.035,-0.004,0.086
BSDC1 (UniProt Q9NW68),0.027,0.053,0.078,0.099,0.018,-0.01,-0.027,0.041,0.03,-0.019,-0.033,0.052,0.018,0.031,-0.025,0.112,-0.149,0.026,-0.031,-0.017
CAPNS1 (UniProt K7ES78),0.143,-0.07,,,0.033,0.076,,,0.12,-0.071,,-0.074,0.001,0.035,-0.068,,,,-0.083,
C18orf25 isoform 2 (UniProt Q96B23),-0.01,0.027,-0.034,0.067,-0.021,-0.047,-0.234,0.037,-0.037,,0.1,0.106,0.1,0.072,0.043,0.033,-0.084,0.058,0.031,0.034

# Reference: the supplement of paper PMC10849652
